# According to PMC7862700, “An all-to-all approach to the identification of sequence-specific readers for epigenetic DNA modifications on cytosine”:
# How the values were obtained:
# Experiment in all cases: DAPPL (digital affinity profiling via proximity ligation, sequencing); 10 mM Tris-HCl pH 7.5, 50 mM NaCl, 1 mM DTT, 4% glycerol, room temperature, 30 min; GST-TFs on glutathione beads, 16-mer random dsDNA library, 0.1% formaldehyde crosslink after washing; high values mean tight binding
# [1] = target: T1, FLI1 (Homo sapiens, UniProt Q01543 1-452); details: protein: recombinant; tags: N-terminal GST; dsDNA, one strand shown
# T1 sequence: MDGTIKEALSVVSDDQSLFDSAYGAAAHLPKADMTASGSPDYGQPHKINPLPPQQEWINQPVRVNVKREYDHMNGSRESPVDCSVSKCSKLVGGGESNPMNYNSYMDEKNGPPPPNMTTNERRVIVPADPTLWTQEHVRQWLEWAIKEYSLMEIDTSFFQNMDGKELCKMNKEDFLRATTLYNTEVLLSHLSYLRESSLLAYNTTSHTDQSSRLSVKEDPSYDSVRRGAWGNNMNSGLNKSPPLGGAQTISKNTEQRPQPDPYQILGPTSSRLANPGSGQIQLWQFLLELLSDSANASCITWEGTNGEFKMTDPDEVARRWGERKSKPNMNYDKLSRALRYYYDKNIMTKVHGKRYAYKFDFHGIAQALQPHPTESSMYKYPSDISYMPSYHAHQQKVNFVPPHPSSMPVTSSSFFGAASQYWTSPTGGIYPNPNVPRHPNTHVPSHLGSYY
# Summary of the method: (§1)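 Pools of DNA-barcoded human transcription factors, expressed in yeast as GST fusions on glutathione beads and combined with a tag-only sample, were incubated with 200 nmole of a 16-mer random double-stranded DNA library. Incubation took 30 min at room temperature in Tris/NaCl/DTT/glycerol buffer and was followed by washing, 0.1% formaldehyde crosslinking, proximity ligation (BsaI/T4 ligase, 1 h, 37 °C), PCR amplification and sequencing on an Illumina NextSeq500. Binding signal is the ratio of a hexamer's read frequency for a factor to its frequency for the tag-only sample.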
# [2] = target: T2, ELK1 (Homo sapiens, UniProt P19419 1-428); details: protein: recombinant; tags: N-terminal GST; dsDNA, one strand shown
# T2 sequence: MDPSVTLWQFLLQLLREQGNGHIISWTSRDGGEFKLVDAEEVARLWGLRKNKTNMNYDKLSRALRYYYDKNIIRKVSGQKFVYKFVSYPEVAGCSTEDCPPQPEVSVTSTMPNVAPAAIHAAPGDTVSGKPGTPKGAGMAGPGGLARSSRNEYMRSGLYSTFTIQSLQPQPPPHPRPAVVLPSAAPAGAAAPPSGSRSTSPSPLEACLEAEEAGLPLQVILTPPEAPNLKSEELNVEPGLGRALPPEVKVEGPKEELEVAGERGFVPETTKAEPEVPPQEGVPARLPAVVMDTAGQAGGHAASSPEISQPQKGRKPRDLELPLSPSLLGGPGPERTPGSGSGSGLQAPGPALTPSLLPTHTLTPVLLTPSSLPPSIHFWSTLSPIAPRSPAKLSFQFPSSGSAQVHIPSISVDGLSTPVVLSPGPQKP
# Summary of the method: as §1
# [3] = target: T3, GABPA (Homo sapiens, UniProt Q06546 1-454); details: protein: recombinant; tags: N-terminal GST; dsDNA, one strand shown
# T3 sequence: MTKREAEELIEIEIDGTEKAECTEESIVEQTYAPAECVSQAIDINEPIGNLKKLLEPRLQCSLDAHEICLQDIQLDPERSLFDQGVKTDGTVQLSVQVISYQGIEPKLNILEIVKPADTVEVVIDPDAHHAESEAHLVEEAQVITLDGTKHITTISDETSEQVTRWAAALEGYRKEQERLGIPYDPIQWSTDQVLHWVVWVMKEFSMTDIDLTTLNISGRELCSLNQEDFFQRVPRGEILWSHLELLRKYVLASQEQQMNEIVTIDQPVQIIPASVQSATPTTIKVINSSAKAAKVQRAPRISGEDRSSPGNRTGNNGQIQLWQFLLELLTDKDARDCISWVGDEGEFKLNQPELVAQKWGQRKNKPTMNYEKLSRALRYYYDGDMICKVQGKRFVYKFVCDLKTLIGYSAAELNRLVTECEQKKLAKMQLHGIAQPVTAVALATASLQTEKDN
# Summary of the method: as §1
# [4] = target: T4, ERG (Homo sapiens, UniProt P11308 1-479); details: protein: recombinant; tags: N-terminal GST; dsDNA, one strand shown
# T4 sequence: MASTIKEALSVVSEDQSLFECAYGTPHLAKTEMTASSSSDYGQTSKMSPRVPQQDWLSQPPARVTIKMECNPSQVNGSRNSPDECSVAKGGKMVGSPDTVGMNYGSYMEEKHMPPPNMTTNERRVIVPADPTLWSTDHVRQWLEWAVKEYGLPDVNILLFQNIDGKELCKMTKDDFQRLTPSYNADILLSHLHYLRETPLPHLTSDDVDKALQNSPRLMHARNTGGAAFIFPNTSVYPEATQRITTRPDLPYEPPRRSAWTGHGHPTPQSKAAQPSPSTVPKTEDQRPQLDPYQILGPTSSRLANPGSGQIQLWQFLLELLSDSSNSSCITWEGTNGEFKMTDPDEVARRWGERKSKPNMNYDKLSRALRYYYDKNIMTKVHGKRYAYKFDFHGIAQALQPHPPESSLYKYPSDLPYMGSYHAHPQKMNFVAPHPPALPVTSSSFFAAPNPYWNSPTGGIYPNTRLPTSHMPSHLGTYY
# Summary of the method: as §1
# [5] = target: ELF1 (Homo sapiens, UniProt P32519 1-619); details: protein: recombinant; tags: N-terminal GST; dsDNA, one strand shown
# Summary of the method: as §1
# [6] = target: T5, EHF (Homo sapiens, UniProt Q9NZC4 1-300); details: protein: recombinant; tags: N-terminal GST; dsDNA, one strand shown
# T5 sequence: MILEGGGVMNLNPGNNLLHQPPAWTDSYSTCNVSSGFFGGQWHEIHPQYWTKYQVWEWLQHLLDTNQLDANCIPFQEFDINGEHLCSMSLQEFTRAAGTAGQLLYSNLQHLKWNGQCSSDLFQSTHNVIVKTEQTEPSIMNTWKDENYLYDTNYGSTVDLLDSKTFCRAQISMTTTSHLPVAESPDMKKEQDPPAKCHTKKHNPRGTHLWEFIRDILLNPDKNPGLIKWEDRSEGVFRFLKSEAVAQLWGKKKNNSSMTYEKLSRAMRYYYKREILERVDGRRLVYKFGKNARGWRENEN
# Summary of the method: as §1
# [7] = target: SPI1 (Homo sapiens, UniProt P17947 1-270); details: protein: recombinant; tags: N-terminal GST; dsDNA, one strand shown
# Summary of the method: as §1
# [8] = target: SPIB (Homo sapiens, UniProt Q01892 1-262); details: protein: recombinant; tags: N-terminal GST; dsDNA, one strand shown
# Summary of the method: as §1
# [9] = target: T6, ELK3 (Homo sapiens, UniProt P41970 1-407); details: protein: recombinant; tags: N-terminal GST; dsDNA, one strand shown
# T6 sequence: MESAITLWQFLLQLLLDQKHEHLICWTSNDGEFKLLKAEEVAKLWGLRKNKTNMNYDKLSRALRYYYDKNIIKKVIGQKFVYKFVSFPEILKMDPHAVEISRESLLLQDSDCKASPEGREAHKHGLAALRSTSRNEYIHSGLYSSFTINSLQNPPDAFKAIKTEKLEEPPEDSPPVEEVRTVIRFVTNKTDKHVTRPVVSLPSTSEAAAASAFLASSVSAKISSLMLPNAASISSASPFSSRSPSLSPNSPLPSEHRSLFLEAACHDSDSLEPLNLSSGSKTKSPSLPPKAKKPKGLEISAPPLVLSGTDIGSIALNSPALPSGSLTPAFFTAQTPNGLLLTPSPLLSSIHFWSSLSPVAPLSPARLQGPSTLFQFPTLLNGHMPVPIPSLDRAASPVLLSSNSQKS
# Summary of the method: as §1
# [10] = target: T7, FEV (Homo sapiens, UniProt Q99581 1-238); details: protein: recombinant; tags: N-terminal GST; dsDNA, one strand shown
# T7 sequence: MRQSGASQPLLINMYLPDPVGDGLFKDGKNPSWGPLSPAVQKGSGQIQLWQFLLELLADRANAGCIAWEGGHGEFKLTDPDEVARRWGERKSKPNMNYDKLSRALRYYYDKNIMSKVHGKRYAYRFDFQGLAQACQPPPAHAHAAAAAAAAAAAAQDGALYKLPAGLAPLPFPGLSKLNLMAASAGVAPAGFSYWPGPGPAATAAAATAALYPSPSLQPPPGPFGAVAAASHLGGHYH
# Summary of the method: as §1
# [11] = target: ETV5 (Homo sapiens, UniProt P41161 1-510); details: protein: recombinant; tags: N-terminal GST; dsDNA, one strand shown
# Summary of the method: as §1
# [12] = target: HSF1 (Homo sapiens, UniProt Q00613 1-529); details: protein: recombinant; tags: N-terminal GST; chain copies: 3; dsDNA, one strand shown
# Summary of the method: as §1
# [13] = target: T8, SPIC (Homo sapiens, UniProt Q8N5J4 1-248); details: protein: recombinant; tags: N-terminal GST; dsDNA, one strand shown
# T8 sequence: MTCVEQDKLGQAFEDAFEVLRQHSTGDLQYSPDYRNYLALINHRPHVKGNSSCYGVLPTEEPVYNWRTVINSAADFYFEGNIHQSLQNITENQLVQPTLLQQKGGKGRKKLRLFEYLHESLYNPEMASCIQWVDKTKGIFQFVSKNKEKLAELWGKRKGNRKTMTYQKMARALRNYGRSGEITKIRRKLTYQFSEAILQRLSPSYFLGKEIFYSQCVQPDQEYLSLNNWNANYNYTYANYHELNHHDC
# Summary of the method: as §1
# [14] = target: ELF4 (Homo sapiens, UniProt Q99607 1-663); details: protein: recombinant; tags: N-terminal GST; dsDNA, one strand shown
# Summary of the method: as §1
# [15] = target: T9, ELK4 (Homo sapiens, UniProt P28324-2 1-405); details: protein: recombinant; tags: N-terminal GST; dsDNA, one strand shown
# T9 sequence: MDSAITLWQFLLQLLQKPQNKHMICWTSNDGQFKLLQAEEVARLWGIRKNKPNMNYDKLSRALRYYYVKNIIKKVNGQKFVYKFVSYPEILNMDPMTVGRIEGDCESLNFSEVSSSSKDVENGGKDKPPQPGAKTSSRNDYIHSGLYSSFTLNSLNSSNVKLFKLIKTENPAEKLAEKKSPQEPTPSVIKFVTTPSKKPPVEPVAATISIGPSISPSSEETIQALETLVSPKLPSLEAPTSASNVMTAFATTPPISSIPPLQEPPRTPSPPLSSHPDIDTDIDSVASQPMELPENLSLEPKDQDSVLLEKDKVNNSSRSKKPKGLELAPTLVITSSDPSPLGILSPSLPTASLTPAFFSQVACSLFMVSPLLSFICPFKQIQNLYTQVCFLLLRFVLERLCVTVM
# Summary of the method: as §1
# [16] = target: T10, ETV2 (Homo sapiens, UniProt O00321 1-342); details: protein: recombinant; tags: N-terminal GST; dsDNA, one strand shown
# T10 sequence: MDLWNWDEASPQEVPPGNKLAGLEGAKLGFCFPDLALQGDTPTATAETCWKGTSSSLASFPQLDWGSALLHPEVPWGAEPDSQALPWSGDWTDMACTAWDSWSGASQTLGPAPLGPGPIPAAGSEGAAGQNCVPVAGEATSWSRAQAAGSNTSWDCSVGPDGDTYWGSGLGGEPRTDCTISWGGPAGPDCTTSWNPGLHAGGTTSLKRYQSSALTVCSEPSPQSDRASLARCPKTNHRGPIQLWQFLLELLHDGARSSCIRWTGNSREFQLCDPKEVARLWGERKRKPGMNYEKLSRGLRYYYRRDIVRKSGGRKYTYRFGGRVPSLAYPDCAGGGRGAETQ
# Summary of the method: as §1
# [17] = target: T11, ELF3 (Homo sapiens, UniProt P78545 1-371); details: protein: recombinant; tags: N-terminal GST; dsDNA, one strand shown
# T11 sequence: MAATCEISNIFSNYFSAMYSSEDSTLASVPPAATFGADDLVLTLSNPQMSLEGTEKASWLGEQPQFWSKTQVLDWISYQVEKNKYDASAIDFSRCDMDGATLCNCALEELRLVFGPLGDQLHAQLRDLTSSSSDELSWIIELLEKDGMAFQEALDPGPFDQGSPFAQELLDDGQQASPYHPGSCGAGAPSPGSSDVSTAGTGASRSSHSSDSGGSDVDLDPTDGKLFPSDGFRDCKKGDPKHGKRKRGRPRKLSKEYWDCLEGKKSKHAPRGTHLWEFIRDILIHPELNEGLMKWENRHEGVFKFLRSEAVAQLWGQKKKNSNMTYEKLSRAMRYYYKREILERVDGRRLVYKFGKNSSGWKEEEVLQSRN
# Summary of the method: as §1
# [18] = target: CRX (Homo sapiens, UniProt O43186 1-299); details: protein: recombinant; tags: N-terminal GST; dsDNA, one strand shown
# Summary of the method: as §1
# [19] = target: ETV1 (Homo sapiens, UniProt P50549 1-477); details: protein: recombinant; tags: N-terminal GST; dsDNA, one strand shown
# Summary of the method: as §1
# Chain of ETV5 (P41161 whole entry): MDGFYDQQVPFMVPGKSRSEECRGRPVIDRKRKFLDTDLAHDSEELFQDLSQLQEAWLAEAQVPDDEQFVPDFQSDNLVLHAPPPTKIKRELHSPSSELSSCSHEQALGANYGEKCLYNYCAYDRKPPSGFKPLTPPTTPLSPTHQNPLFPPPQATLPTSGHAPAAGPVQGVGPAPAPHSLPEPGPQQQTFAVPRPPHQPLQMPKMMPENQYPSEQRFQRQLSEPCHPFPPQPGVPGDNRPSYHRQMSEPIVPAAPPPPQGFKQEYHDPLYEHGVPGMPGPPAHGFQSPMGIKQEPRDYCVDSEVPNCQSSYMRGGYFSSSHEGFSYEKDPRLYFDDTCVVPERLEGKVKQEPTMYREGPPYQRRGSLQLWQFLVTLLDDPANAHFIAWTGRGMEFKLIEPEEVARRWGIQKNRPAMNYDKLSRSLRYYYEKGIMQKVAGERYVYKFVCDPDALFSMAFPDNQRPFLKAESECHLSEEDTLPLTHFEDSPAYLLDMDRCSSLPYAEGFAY
# Chain of ELF4 (Q99607 whole entry): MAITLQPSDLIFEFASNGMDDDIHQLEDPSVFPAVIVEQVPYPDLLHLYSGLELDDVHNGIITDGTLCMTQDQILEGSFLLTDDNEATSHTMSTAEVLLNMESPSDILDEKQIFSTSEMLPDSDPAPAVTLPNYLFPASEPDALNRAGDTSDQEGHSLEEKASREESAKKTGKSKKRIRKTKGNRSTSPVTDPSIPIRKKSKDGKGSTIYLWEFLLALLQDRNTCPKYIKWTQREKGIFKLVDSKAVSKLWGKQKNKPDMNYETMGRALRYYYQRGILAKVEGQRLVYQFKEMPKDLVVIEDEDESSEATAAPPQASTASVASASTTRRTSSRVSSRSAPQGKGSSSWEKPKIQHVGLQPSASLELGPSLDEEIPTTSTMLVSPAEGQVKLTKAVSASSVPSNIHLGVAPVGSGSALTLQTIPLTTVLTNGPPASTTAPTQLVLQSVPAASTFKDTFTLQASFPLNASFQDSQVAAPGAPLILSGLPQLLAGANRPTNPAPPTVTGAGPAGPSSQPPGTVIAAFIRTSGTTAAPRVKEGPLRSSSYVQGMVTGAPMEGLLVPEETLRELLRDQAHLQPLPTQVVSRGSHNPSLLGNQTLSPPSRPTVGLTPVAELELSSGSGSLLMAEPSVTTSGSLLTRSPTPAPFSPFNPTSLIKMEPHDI
# Chain of ETV1 (P50549 whole entry): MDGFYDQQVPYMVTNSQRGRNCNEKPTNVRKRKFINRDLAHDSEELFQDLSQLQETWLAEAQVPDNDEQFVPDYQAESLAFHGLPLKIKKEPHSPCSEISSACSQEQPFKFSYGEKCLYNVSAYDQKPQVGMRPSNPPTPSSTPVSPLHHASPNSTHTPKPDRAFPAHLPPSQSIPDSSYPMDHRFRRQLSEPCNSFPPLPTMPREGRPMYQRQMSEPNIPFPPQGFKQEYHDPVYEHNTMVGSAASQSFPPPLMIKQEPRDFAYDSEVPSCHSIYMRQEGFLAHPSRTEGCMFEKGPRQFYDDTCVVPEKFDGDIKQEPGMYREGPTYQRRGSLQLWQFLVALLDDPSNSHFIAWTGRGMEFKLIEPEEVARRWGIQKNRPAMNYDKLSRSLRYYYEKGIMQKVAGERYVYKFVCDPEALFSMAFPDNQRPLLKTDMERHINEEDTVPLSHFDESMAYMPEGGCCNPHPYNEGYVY
# Chain of HSF1 (Q00613 whole entry): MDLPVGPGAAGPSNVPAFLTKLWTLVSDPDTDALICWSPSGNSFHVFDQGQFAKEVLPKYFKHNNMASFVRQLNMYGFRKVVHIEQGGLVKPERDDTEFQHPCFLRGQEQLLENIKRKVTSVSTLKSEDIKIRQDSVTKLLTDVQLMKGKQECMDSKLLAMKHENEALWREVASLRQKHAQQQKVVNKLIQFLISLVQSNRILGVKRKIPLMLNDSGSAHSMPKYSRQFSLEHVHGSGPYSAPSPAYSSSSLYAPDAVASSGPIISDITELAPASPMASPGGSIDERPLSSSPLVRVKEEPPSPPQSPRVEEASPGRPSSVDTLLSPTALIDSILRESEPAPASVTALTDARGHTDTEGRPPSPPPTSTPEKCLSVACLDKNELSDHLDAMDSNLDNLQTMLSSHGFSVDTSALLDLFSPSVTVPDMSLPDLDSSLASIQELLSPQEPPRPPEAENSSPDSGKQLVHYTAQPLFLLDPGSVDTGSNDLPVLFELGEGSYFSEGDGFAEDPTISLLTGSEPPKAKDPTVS
# Chain of ELF1 (P32519 whole entry): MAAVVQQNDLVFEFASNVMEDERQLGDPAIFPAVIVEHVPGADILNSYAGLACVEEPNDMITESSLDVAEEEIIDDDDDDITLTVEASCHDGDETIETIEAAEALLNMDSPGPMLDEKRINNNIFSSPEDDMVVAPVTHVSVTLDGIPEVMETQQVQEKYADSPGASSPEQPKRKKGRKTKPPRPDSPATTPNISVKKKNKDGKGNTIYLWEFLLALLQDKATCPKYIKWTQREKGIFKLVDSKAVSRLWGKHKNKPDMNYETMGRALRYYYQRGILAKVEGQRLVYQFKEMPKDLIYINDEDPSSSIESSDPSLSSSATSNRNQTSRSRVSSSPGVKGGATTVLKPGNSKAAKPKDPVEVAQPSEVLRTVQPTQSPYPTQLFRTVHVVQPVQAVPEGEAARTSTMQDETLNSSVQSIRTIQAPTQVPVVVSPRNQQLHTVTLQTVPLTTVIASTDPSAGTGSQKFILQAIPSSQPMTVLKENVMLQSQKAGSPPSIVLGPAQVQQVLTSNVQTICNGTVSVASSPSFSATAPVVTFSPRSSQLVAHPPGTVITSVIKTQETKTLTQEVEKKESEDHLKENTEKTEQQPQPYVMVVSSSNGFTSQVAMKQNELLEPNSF
# Chain of CRX (O43186 whole entry): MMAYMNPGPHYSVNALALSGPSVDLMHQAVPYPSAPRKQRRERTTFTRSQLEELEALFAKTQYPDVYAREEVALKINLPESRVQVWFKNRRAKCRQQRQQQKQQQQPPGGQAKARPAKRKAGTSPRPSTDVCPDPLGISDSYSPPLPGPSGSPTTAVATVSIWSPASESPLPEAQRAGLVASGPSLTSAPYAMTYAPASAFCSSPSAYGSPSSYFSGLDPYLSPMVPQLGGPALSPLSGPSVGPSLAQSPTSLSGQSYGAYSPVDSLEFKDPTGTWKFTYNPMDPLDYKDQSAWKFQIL
# Chain of SPIB (Q01892 whole entry): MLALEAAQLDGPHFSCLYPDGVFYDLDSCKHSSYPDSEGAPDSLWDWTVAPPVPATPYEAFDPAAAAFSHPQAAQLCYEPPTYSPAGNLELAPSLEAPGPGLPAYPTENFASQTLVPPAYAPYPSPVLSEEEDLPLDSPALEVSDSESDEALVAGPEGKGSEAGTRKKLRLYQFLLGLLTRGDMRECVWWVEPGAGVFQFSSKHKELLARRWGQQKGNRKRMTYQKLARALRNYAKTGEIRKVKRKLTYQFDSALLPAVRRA
sequence,measurement,setting,value
GCTGCT,binding signal,[1],"1.32 fold enrichment (6-mer frequency, TF over GST control)"
same,binding signal,[2],"1.24 fold enrichment (6-mer frequency, TF over GST control)"
same,binding signal,[3],"1.24 fold enrichment (6-mer frequency, TF over GST control)"
same,binding signal,[4],"1.29 fold enrichment (6-mer frequency, TF over GST control)"
same,binding signal,[5],"1.41 fold enrichment (6-mer frequency, TF over GST control)"
same,binding signal,[6],"1.34 fold enrichment (6-mer frequency, TF over GST control)"
same,binding signal,[7],"1.19 fold enrichment (6-mer frequency, TF over GST control)"
same,binding signal,[8],"1.29 fold enrichment (6-mer frequency, TF over GST control)"
same,binding signal,[9],"1.27 fold enrichment (6-mer frequency, TF over GST control)"
same,binding signal,[10],"1.27 fold enrichment (6-mer frequency, TF over GST control)"
same,binding signal,[11],"1.25 fold enrichment (6-mer frequency, TF over GST control)"
same,binding signal,[12],"1.13 fold enrichment (6-mer frequency, TF over GST control)"
same,binding signal,[13],"1.5 fold enrichment (6-mer frequency, TF over GST control)"
same,binding signal,[14],"1.29 fold enrichment (6-mer frequency, TF over GST control)"
same,binding signal,[15],"1.36 fold enrichment (6-mer frequency, TF over GST control)"
same,binding signal,[16],"1.25 fold enrichment (6-mer frequency, TF over GST control)"
same,binding signal,[17],"1.37 fold enrichment (6-mer frequency, TF over GST control)"
same,binding signal,[18],"1.27 fold enrichment (6-mer frequency, TF over GST control)"
same,binding signal,[19],"1.42 fold enrichment (6-mer frequency, TF over GST control)"
